From PubChem BioAssay (NCATS)
Several values for one entry are separate records, joined by “and”; a condition that tells them apart may be missing. Equal values may be shown once. Inconclusive results are not listed. Where a call stands in place of a potency, no number is given. A number with no mark means an inactive call. Activity calls are given as the source filed them. Calls follow the shape of the dose curve; as a rule, active = well fitted curve in the direction sought with a large enough effect; inconclusive = small, poorly fitted or top-dose-only effect, or another doubt; inactive = no such curve, though single readings can be large; an effect the other way counts as inactive or inconclusive.

Legend:
[1] = target: Cellular tumor antigen p53 (Homo sapiens) (UniProt P04637); assay: Primary qHTS for small molecule compounds that upregulate eGFP-tagged delta133p53alpha (in N-terminal) cells. (AID 2060322); conditions: NCI-H358 eGFP-delta133p53alpha fluorescence, 24 h; activation: stronger effect = higher value; also: nearly all actives have a fitted effect of over 75% in size; also: potency is read from the fitted curve at half-maximal effect;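 as to activation: cells pre-induced with doxycycline then dosed without doxycycline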
Sequence of Cellular tumor antigen p53 (Homo sapiens) (P04637 whole entry, looked up): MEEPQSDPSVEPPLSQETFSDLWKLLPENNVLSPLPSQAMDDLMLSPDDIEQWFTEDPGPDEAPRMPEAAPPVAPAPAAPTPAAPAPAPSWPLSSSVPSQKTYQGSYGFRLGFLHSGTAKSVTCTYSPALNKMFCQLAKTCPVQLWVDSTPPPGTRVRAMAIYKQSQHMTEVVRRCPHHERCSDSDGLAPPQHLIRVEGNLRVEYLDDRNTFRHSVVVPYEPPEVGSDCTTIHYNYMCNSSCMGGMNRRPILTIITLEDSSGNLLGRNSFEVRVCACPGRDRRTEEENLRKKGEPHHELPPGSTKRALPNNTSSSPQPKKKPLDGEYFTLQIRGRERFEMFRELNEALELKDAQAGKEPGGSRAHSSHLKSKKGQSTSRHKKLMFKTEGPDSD
Outline: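 NCI-H358 cells pre-induced 24 h with 10 ng/ml doxycycline for eGFP-delta133p53alpha, plated dox-free and exposed 24 h at 37C to titrated compounds. Fixed, Hoechst-stained; gated GFP peak intensity by laser scanning cytometry, normalized to DMSO (0%) and 57.5 uM 5-azacytidine (100%).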

[2] = target: Aldehyde dehydrogenase, mitochondrial (Homo sapiens) (UniProt P05091); assay: qHTS for Inhibitors of the Aldehyde Dehydrogenase Family (ALDH2) Primary screen (AID 2061308); conditions: ALDH2 enzyme inhibition qHTS, 1536-well; series mostly up to 56 µM; also: nearly all actives have a fitted effect of over 55% in size
[3] = target: Retinaldehyde dehydrogenase 3 (Homo sapiens) (UniProt P47895); assay: qHTS for Inhibitors of the Aldehyde Dehydrogenase Family (ALDH1A3) Validation screen (AID 2061312); conditions: ALDH1A3 enzyme inhibition qHTS validation, fluorescence; series mostly up to 42.4 µM; also: nearly all actives have a fitted effect of over 45% in size
[4] = target: Retinaldehyde dehydrogenase 3 (Homo sapiens) (UniProt P47895); assay: qHTS for Inhibitors of the Aldehyde Dehydrogenase Family (ALDH1A3) Primary screen (AID 2061315); conditions: ALDH inhibition qHTS; series mostly up to 56 µM

Row | Structure (SMILES) | activation [1] | Potency [2] | Potency [3] | Potency [4] | Potency [1] | activity change, negative = inhibition [2] | activity change, negative = inhibition [4]
1 | CC(C)N(CCNC(=O)CN1CCCC1=O)C(C)C | -9.94% and -3.34% | inactive | inactive | inactive | – | – | –
2 | CN1C(=O)CN=C(c2ccccc2Cl)c2cc(Cl)ccc21 | -10% | inactive | inactive | inactive | – | – | –
3 | CCc1nn(C)c(C(=O)NCc2ccc(Oc3ccc(C)cc3)cc2)c1Cl | 1.43% | inactive | inactive | inactive | – | – | –
4 | CCOC(=O)c1cncn1C(C)c1ccccc1 (stereo not given) | 10% and 2.86% | inactive | inactive | inactive | – | – | –
5 | N#Cc1cn([C@@H]2O[C@H](CO)[C@H](O)[C@@H]2O)c2ncnc(N)c12 | – | inactive | inactive | inactive | 75.7 nM (active) | – | –
6 | COC1(C[S@@](=O)c2ccccc2)CCN(CCc2c[nH]c3ccc(F)cc23)CC1 | -6.68% | inactive | inactive | inactive | – | – | –
7 | CN1[C@@H]2CC[C@H]1CC(OC(=O)C1C=Nc3ccccc31)C2 (stereo not given in full) | -7.64% | inactive | inactive | inactive | – | – | –
8 | CCCCN1[C@@H]2CC[C@H]1CC(OC(c1ccc(F)cc1)c1ccc(F)cc1)C2 (stereo not given in full) | 2.39% | inactive | inactive | inactive | – | – | –
9 | Cc1cccc(NC(=O)N[C@@H]2N=C(c3ccccc3)c3ccccc3N(C)C2=O)c1 | -11% | inactive | inactive | inactive | – | – | –
10 | CCN1C[C@]2(OC(=O)c3ccccc3NC(C)=O)CC[C@H](OC)[C@@]34[C@@H]2C[C@@H]([C@@H]13)[C@@]1(O)C[C@H](OC)[C@H]2C[C@@H]4[C@]1(O)[C@H]2OC | -6.68% | inactive | inactive | inactive | – | – | –
11 | Cc1c(Cl)cccc1S(=O)(=O)Nc1nc(CC(=O)N2CCN(C)CC2)cs1 | -6.21% | inactive | inactive | inactive | – | – | –
12 | COc1ccc2[nH]c(-c3ccccc3)c(CCN(C)C)c2c1 | -11% | inactive | inactive | inactive | – | – | –
13 | Cc1ccc(-n2nccn2)c(C(=O)N2CCN(c3nc4cc(Cl)ccc4o3)CCC2C)c1 (stereo not given) | -12.4% | inactive | inactive | inactive | – | – | –
14 | Clc1ccc(OCC2=NCCN2)cc1Cl | -0.955% | inactive | inactive | inactive | – | – | –
15 | CC1(C)C(=O)N(c2ccc(C#N)c(C(F)(F)F)c2)C(=O)N1CCCCO | -17.7% | inactive | inactive | inactive | – | – | –
16 | CCCCCn1cc(C(=O)Cc2ccccc2OC)c2ccccc21 | 3.34% | inactive | inactive | inactive | – | – | –
17 | O=C1CN=C(c2cccc(Br)c2)c2oc3ccccc3c2N1 | -24.3% | inactive | inactive | inactive | – | – | –
18 | O=C(N1CCCCC1Cc1ccccc1)n1cc(-c2ccc(-c3ccccc3)cc2)nn1 (stereo not given) | 1.43% | inactive | inactive | inactive | – | – | –
19 | O=C(NCCN1CCC2(CC1)C(=O)NCN2c1cccc(F)c1)c1ccc(F)c(F)c1 | 18.1% | inactive | inactive | inactive | – | – | –
20 | CC1(C)C(=O)N(c2ccc(C#N)c(C(F)(F)F)c2)C(=S)N1c1ccc(C(N)=O)c(F)c1 | 1.43% | inactive | inactive | inactive | – | – | –
21 | COc1cccc(NCC(F)Cn2c3ccc(Br)cc3c3cc(Br)ccc32)c1 (stereo not given) | 8.11% | inactive | inactive | inactive | – | – | –
22 | COc1cc(CCNCc2ccccc2O)c(OC)cc1C#N | -6.21% | inactive | inactive | inactive | – | – | –
23 | C[C@H]1CN(Cc2ccc(CC(=O)N3CCC(Nc4cccc(F)c4)CC3)cc2)CCN1 | -12.4% | inactive | inactive | inactive | – | – | –
24 | c1ccc(C2(c3ccccc3)OC[C@@H]([C@H]3CCCCN3)O2)cc1 | 2.86% | inactive | inactive | inactive | – | – | –
25 | CN1CCCCC1Cn1cc(C(=O)c2cc([N+](=O)[O-])ccc2I)c2ccccc21 (stereo not given) | 23.9% | inactive | inactive | inactive | – | – | –
26 | NCCCCCNC1(c2ccccc2)CCCCC1 | -6.68% | inactive | inactive | inactive | – | – | –
27 | CCOC(=O)c1ccc(-c2ccc(OC(=O)N(C)Cc3cccc(-c4ccncc4)c3)cc2)cc1 | -12.9% | inactive | inactive | inactive | – | – | –
28 | CCCCCCn1c(=O)c(C(=O)Nc2ccc(C(=O)OCCC)cc2)c(O)c2ccccc21 | 4.3% | – | inactive | – | – | 11.3% [at 11.2 µM] | 11.2% [at 11.2 µM]
29 | Cc1ccccc1CN1CCC(N2CCC(n3c(=O)[nH]c4ccccc43)CC2)CC1 | -15.8% | inactive | inactive | inactive | – | – | –
30 | CNC(=O)N1N=C(c2ccc(N)cc2)c2cc3c(cc2CC1C)OCO3 (stereo not given) | 34.7% | inactive | inactive | inactive | – | – | –
